Values joined by “and” are separate entries in the source; they are usually repeats but may differ in a detail not shown here. Equal entries are not always repeated. Results filed as inconclusive are left out. Active and inactive are the calls of the source. Unless noted, calls come from the whole dose curve; as a rule, active = well fitted inhibition curve with a large enough effect; inconclusive = small, poorly fitted or top-dose-only effect; inactive = flat fitted curve, though single readings scatter.
Columns and labels:
[1] = Drug repurposing screens with cells derived from glioblastoma tumor samples (AID 1345199); conditions: GBM patient neurospheres viability, ATP luminescence, 48 h; note: nearly all actives have a fitted effect of over 40% in size; note: potency is the fitted concentration of half-maximal effect; for activity, negative = cell killing: % is set by controls: 0 for no effect and ±100 for the full control effect
Method in brief: (§1)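 Four patient lines of CD133+ GBM neurospheres were screened at several concentrations; hits were retested in those lines plus three slower-growing GBM lines, using 48-hour treatment and ATP-based viability.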

astro = control astrocytes; assay: as above; conditions: viability, ATP luminescence, 48 h; series mostly up to 45.9 µM
Method in brief: as §1

[2] = target: Nuclear receptor subfamily 1 group I member 2 (Rattus norvegicus) (UniProt Q9R1A7); assay: qHTS assay for small molecule activators of the rat pregnane X receptor (rPXR) signaling pathway (AID 651751; call rule not given here; note: 0% is about no effect); conditions: rPXR reporter cells, luciferase (One-Glo), 24 h
[3] = qHTS assay for small molecule activators of the human pregnane X receptor (PXR) signaling pathway (AID 720659; call rule not given here; note: 0% is about no effect); conditions: DPX-2 HepG2 CYP3A4-luciferase, 24 h; series mostly up to 92.3 µM
[4] = at 45.9 µM (top of the series), tumour line B
[5] = at 45.9 µM (top of the series), tumour line D
[6] = at 46 µM (top of the series), tumour line A
[7] = at 46.1 µM (top of the series), tumour line C
[8] = at 20 µM (top of the series), tumour line C
[9] = at 21.2 µM (top of the series), tumour line B
[10] = at 21.2 µM (top of the series), tumour line D
[11] = at 21.3 µM (top of the series), tumour line A

Chain of Nuclear receptor subfamily 1 group I member 2 (Rattus norvegicus) (Q9R1A7 whole entry, looked up): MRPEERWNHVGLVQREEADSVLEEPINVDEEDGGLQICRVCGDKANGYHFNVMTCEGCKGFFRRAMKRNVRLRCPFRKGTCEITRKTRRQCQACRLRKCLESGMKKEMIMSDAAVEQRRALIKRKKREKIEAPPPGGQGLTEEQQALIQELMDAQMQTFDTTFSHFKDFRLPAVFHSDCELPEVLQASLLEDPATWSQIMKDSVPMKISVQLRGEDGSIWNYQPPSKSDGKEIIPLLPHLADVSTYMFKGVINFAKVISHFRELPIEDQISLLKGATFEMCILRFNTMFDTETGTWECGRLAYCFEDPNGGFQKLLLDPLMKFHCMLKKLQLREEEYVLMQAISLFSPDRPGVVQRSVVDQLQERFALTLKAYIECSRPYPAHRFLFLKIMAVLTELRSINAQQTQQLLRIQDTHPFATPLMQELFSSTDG

Cn1sc(Cl)cc1=O
inactive: activity, negative = cell killing [1, 4] -15.7% | activity, negative = cell killing [1, 5] -11.3% | activity, negative = cell killing [1, 6] -21.6% | activity, negative = cell killing [1, 7] -21.9% | Potency (astro)

CNC(C)C(O)c1ccc(O)cc1 (configuration not stated)
inactive: activity, negative = cell killing [1, 4] -14.1% and -15.9% | activity, negative = cell killing [1, 5] 3.04% and 6.23% | activity, negative = cell killing [1, 6] -17.8% and -27.7% | activity, negative = cell killing [1, 7] -5.67% and -20.1% | Potency (astro)

O=Cc1ccco1
inactive: activity, negative = cell killing [1, 4] -3.46% | activity, negative = cell killing [1, 5] 2.23% | activity, negative = cell killing [1, 6] -6.89% | activity, negative = cell killing [1, 7] -7% | Potency (astro) | max response [2] 4.33% | outcome [3]

CCC1(c2ccccc2)C(=O)NC(=O)NC1=O
inactive: activity, negative = cell killing [1, 4] -10.3% | activity, negative = cell killing [1, 5] 2.64% | activity, negative = cell killing [1, 6] -5.16% | activity, negative = cell killing [1, 7] 3.61% | Potency (astro)

C[C@@H](CO)NC(=O)[C@@H]1C=C2c3cccc4[nH]cc(c34)C[C@H]2N(C)C1
inactive: activity, negative = cell killing [1, 4] -4.28% | activity, negative = cell killing [1, 5] -4.71% | activity, negative = cell killing [1, 6] -21.2% | activity, negative = cell killing [1, 7] 15.8% | Potency (astro)

ClCC1CO1 (configuration not stated)
inactive: activity, negative = cell killing [1, 4] -15% | activity, negative = cell killing [1, 5] -9.19% | activity, negative = cell killing [1, 6] -27.8% | activity, negative = cell killing [1, 7] -16.2% | Potency (astro) | max response [2] 1.11% | outcome [3]

CCOC(=O)c1ccccc1C(=O)OCC
inactive: activity, negative = cell killing [1, 4] -8.14% | activity, negative = cell killing [1, 5] -11.3% | activity, negative = cell killing [1, 6] -28.3% | activity, negative = cell killing [1, 7] 0.324% | Potency (astro) | max response [2] 2.54% and 6.22% and -3.04% | outcome [3]

CCN(CC)C(=O)/C(Cl)=C(\C)OP(=O)(OC)OC
inactive: activity, negative = cell killing [1, 4] 1.79% | activity, negative = cell killing [1, 5] -19.8% | activity, negative = cell killing [1, 6] -32% | activity, negative = cell killing [1, 7] 1.99% | Potency (astro)

Clc1ccc(Cl)cc1
inactive: activity, negative = cell killing [1, 4] -3.79% | activity, negative = cell killing [1, 5] -0.0641% | activity, negative = cell killing [1, 6] -16.3% | activity, negative = cell killing [1, 7] -0.658% | Potency (astro)

CNc1ccc(C(=O)CC(O)CCC(C)C2OC(=O)CC(O)CC(=O)CC(O)CC(O)CC(O)CC(O)CC3(O)CC(O)C(C(=O)OC)C(CC(O[C@@H]4O[C@H](C)[C@@H](O)[C@H](N)[C@@H]4O)/C=C/C=C/C=C/C=C/C=C/C=C/C=C/C2C)O3)cc1 (some centres not stated)
inactive: activity, negative = cell killing [1, 4] -16.2% | activity, negative = cell killing [1, 5] 9.06% | activity, negative = cell killing [1, 6] -20.9% | activity, negative = cell killing [1, 7] -13.4% | Potency (astro)

O=c1ccc2cc(O[C@@H]3O[C@H](CO)[C@@H](O)[C@H](O)[C@H]3O)c(O)cc2o1
inactive: activity, negative = cell killing [1, 8] -2.02% | activity, negative = cell killing [1, 9] -12.8% | activity, negative = cell killing [1, 10] -17.9% | activity, negative = cell killing [1, 11] -15.8% | Potency (astro)

CCCC(C)(COC(N)=O)COC(=O)NC1CC1 (configuration not stated)
inactive: activity, negative = cell killing [1, 4] -5.97% | activity, negative = cell killing [1, 5] -18% | activity, negative = cell killing [1, 6] -25.6% | activity, negative = cell killing [1, 7] -16.6% | Potency (astro)

NCC[C@H](O)C(=O)N[C@@H]1C[C@H](N)[C@@H](O[C@H]2O[C@H](CN)[C@@H](O)[C@H](O)[C@H]2N)[C@H](O[C@@H]2O[C@H](CO)[C@@H](O)[C@H]2O)[C@H]1O
inactive: activity, negative = cell killing [1, 8] -6.64% | activity, negative = cell killing [1, 9] -8.33% | activity, negative = cell killing [1, 10] -11.1% | activity, negative = cell killing [1, 11] -21.7% | Potency (astro)

O=[N+]([O-])c1ccccc1
inactive: activity, negative = cell killing [1, 4] -3.33% | activity, negative = cell killing [1, 5] -6.09% | activity, negative = cell killing [1, 6] -9.64% | activity, negative = cell killing [1, 7] -9.59% | Potency (astro)

[O]=[Cd]
inactive: activity, negative = cell killing [1, 4] -6.73% | activity, negative = cell killing [1, 5] 0.985% | activity, negative = cell killing [1, 6] -15% | activity, negative = cell killing [1, 7] -5.34% | Potency (astro) | max response [2] 0.17% | outcome [3]

C[C@]12C[C@H]3S[C@H]3C[C@@H]1CC[C@@H]1[C@@H]2CC[C@]2(C)[C@@H](O)CC[C@@H]12
active: Potency ([1]; tumour line A) 14.1 µM
inactive: activity, negative = cell killing [1, 8] -0.246% | activity, negative = cell killing [1, 9] -21.3% | activity, negative = cell killing [1, 10] -16.8% | Potency (astro)

C[C@]12CCC(=O)C[C@@H]1CC[C@@H]1[C@@H]2CC[C@]2(C)[C@@H](O)CC[C@@H]12
active: Potency ([1]; tumour line A) 12.6 µM
inactive: activity, negative = cell killing [1, 4] -19.9% | activity, negative = cell killing [1, 5] -25.4% | activity, negative = cell killing [1, 7] -25.5% | max response [2] 6.67% and 13%

O=C/C=C/c1ccccc1
inactive: activity, negative = cell killing [1, 4] 0.0687% | activity, negative = cell killing [1, 5] -9.63% | activity, negative = cell killing [1, 6] -23.4% | activity, negative = cell killing [1, 7] 1.48% | Potency (astro) | max response [2] -2.3% and 9.18% | outcome [3]

ClC=C(Cl)Cl
inactive: activity, negative = cell killing [1, 4] -0.797% | activity, negative = cell killing [1, 5] -16.6% | activity, negative = cell killing [1, 6] -33.6% | activity, negative = cell killing [1, 7] -1.4% | Potency (astro) | max response [2] 1.22% and -1.96% | outcome [3]

Source: PubChem BioAssay (NCATS)
